Experiment [1] can be described thus: Quantitative High-Throughput drug screen in 47 multiple myeloma cell lines against the NCATS MIPE library collection: JIM3_ECACC cell viability assay (AID 1918963; also: nearly all actives have a fitted effect of over 35% in size; also: potency is read from the fitted curve at half-maximal effect). An outline of the steps: (§1)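 Luminescent ATP measurement with CellTiter-Glo gives viability, scaled between DMSO-only wells (100%) and media-only wells (0%). Cells, 500 per well, faced library compounds for 48 hours at 37C.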

A short description of experiment [2]: Quantitative High-Throughput drug screen in 47 multiple myeloma cell lines against the NCATS MIPE library collection: INA6_PLB cell viability assay (AID 1918965; also: nearly all actives have a fitted effect of over 55% in size; also: potency is read from the fitted curve at half-maximal effect). An outline of the steps:
(§2)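 Steps: seed 500 cells per well; pin-transfer MIPE 4.0 library; incubate 48 h at 37C, 5% CO2, humidified; add CellTiter-Glo, 5 min room temperature; read luminescence.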

Experiment [3] in a line: Quantitative High-Throughput drug screen in 47 multiple myeloma cell lines against the NCATS MIPE library collection: H1112_PLB cell viability assay (AID 1918967; also: nearly all actives have a fitted effect of over 30% in size; also: potency is read from the fitted curve at half-maximal effect). An outline of the steps:
(§3)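 Myeloma cells (500 per well) were exposed to MIPE 4.0 compounds by pin transfer and incubated 48 hours at 37C, 5% CO2. Viability was read as ATP by CellTiter-Glo luminescence, normalised to DMSO (100%) and media-only (0%) wells.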

A short description of experiment [4]: Quantitative High-Throughput drug screen in 47 multiple myeloma cell lines against the NCATS MIPE library collection: Karpas25_ECACC cell viability assay (AID 1918968; also: nearly all actives have a fitted effect of over 35% in size; also: potency is read from the fitted curve at half-maximal effect). An outline of the steps:
as §3

Experiment [5] in a line: Quantitative High-Throughput drug screen in 47 multiple myeloma cell lines against the NCATS MIPE library collection: KMS27_JCRB cell viability assay (AID 1918970). Also: nearly all actives have a fitted effect of over 30% in size. Also: potency is read from the fitted curve at half-maximal effect. An outline of the steps: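 Viability inhibition screen, 48 h compound exposure, luminescent ATP read-out.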
Experiment [6] can be described thus: Quantitative High-Throughput drug screen in 47 multiple myeloma cell lines against the NCATS MIPE library collection: KMS12PE_JCRB cell viability assay (AID 1918972). Also: nearly all actives have a fitted effect of over 30% in size. Also: potency is read from the fitted curve at half-maximal effect. As to viability: series mostly up to about 46 µM. An outline of the steps:
as §2

A short description of experiment [7]: Quantitative High-Throughput drug screen in 47 multiple myeloma cell lines against the NCATS MIPE library collection: KMS26_JCRB cell viability assay (AID 1918975). Also: nearly all actives have a fitted effect of over 45% in size. Also: potency is read from the fitted curve at half-maximal effect. An outline of the steps: as §2
A short description of experiment [8]: Quantitative High-Throughput drug screen in 47 multiple myeloma cell lines against the NCATS MIPE library collection: MMM1_PLB cell viability assay (AID 1918976). Also: potency is read from the fitted curve at half-maximal effect; nearly all actives have a fitted effect of over 35% in size. The following applies: MMM1 myeloma cells viability, CellTiter-Glo, 48 h. An outline of the steps: (§4)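 Inhibition of viability over 48 h was scored by ATP content (CellTiter-Glo) in 500-cell wells. Zero and full viability were defined by media-only and DMSO-only wells.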
(In general: Cellular ATP, detected with luciferase, serves as a proxy for viable cell number.)

Experiment [9] is described as follows: Quantitative High-Throughput drug screen in 47 multiple myeloma cell lines against the NCATS MIPE library collection: MOLP8_DSMZ cell viability assay (AID 1918977). Also: nearly all actives have a fitted effect of over 45% in size. An outline of the steps:
as §4

Experiment [10] is described as follows: Quantitative High-Throughput drug screen in 47 multiple myeloma cell lines against the NCATS MIPE library collection: NCIH929_DSMZ cell viability assay (AID 1918978). Also: nearly all actives have a fitted effect of over 35% in size. Also: potency is read from the fitted curve at half-maximal effect. An outline of the steps:
as §4

A short description of experiment [11]: Quantitative High-Throughput drug screen in 47 multiple myeloma cell lines against the NCATS MIPE library collection: MM1S_ATCC cell viability assay (AID 1918980). Also: nearly all actives have a fitted effect of over 45% in size. Also: potency is read from the fitted curve at half-maximal effect. An outline of the steps:
as §4

Experiment [12] is described as follows: Quantitative High-Throughput drug screen in 47 multiple myeloma cell lines against the NCATS MIPE library collection: MM1R_ATCC cell viability assay (AID 1918981). Also: nearly all actives have a fitted effect of over 35% in size. Also: potency is read from the fitted curve at half-maximal effect. An outline of the steps: as §4
Experiment [13] can be described thus: Quantitative High-Throughput drug screen in 47 multiple myeloma cell lines against the NCATS MIPE library collection: LP1_DSMZ cell viability assay (AID 1918982). Also: nearly all actives have a fitted effect of over 35% in size. An outline of the steps:
as §4

The nature of experiment [14]: Quantitative High-Throughput drug screen in 47 multiple myeloma cell lines against the NCATS MIPE library collection: Karpas417_ECACC cell viability assay (AID 1918961). Also: potency is read from the fitted curve at half-maximal effect. An outline of the steps: as §2
Experiment [15] is described as follows: Quantitative High-Throughput drug screen in 47 multiple myeloma cell lines against the NCATS MIPE library collection: KHM11_PLB cell viability assay (AID 1918962). Also: nearly all actives have a fitted effect of over 35% in size. Also: potency is read from the fitted curve at half-maximal effect. An outline of the steps:
as §1

A short description of experiment [16]: Quantitative High-Throughput drug screen in 47 multiple myeloma cell lines against the NCATS MIPE library collection: JJN3_DSMZ cell viability assay (AID 1918966; also: nearly all actives have a fitted effect of over 50% in size; also: potency is read from the fitted curve at half-maximal effect). An outline of the steps: as §3
The nature of experiment [17]: Quantitative High-Throughput drug screen in 47 multiple myeloma cell lines against the NCATS MIPE library collection: KMS12BM_JCRB cell viability assay (AID 1918971). Also: nearly all actives have a fitted effect of over 35% in size. Also: potency is read from the fitted curve at half-maximal effect. An outline of the steps: as §2
Experiment [18] in a line: Quantitative High-Throughput drug screen in 47 multiple myeloma cell lines against the NCATS MIPE library collection: KMS20_JCRB cell viability assay (AID 1918973). Also: nearly all actives have a fitted effect of over 45% in size. Also: potency is read from the fitted curve at half-maximal effect. An outline of the steps: as §3
Experiment [19] is described as follows: Quantitative High-Throughput drug screen in 47 multiple myeloma cell lines against the NCATS MIPE library collection: KMS21BM_JCRB cell viability assay (AID 1918974). Also: potency is read from the fitted curve at half-maximal effect. An outline of the steps:
as §3

Experiment [20] can be described thus: Quantitative High-Throughput drug screen in 47 multiple myeloma cell lines against the NCATS MIPE library collection: JIM1_ECACC cell viability assay (AID 1918964). An outline of the steps: as §3

Records with an inconclusive call do not appear. Activity calls are given as the source filed them. Calls follow the shape of the dose curve; as a rule, active = well fitted curve in the direction sought with a large enough effect; inconclusive = small, poorly fitted or top-dose-only effect, or another doubt; inactive = no such curve, though single readings can be large; an effect the other way counts as inactive or inconclusive.

For the compound `CCC1(c2ccc(N)cc2)CCC(=O)NC1=O` (stereo unspecified), the Potency entry in experiment [1], in [2], in [3], in experiment [4], in experiment [5] and in [6] was “inactive” throughout. Besides, the Potency result in experiment [7], in experiment [10], in experiment [11] and in experiment [12] was “inactive” throughout. For the same compound, the Potency in experiment [8] is 0.743 µM (active). In addition, the outcome in [9] and in [13] was inactive.

Take `C[C@](O)(CS(=O)(=O)c1ccc(F)cc1)C(=O)Nc1ccc(C#N)c(C(F)(F)F)c1`: the Potency in experiment [14] is 0.935 µM (active); in experiment [15], 0.833 µM (active); in experiment [1], 2.35 µM (active); in experiment [2] it was 1.18 µM (active); in [16], 4.69 µM (active); in [3] it was 0.662 µM (active). Also, the Potency in [4] was 0.418 µM (active); in [17], 26.4 µM (active); in experiment [18], 0.833 µM (active); in experiment [19] it was 6.62 µM (active); in experiment [7], 4.69 µM (active); in experiment [10], 0.296 µM (active). For the same compound, the Potency in experiment [11] was 0.372 µM (active); in experiment [12] it was 2.35 µM (active). In [5], the Potency entry is “inactive”.

Turning to `CC(C)C[C@H](CN)CC(=O)O`, the Potency result in experiment [14], in experiment [15], in experiment [1], in experiment [2], in experiment [3] and in experiment [4] was “inactive” in each case. Besides, the Potency result in [5], in experiment [6], in experiment [7], in experiment [10] and in experiment [12] was “inactive” each time. The outcome in [20], in experiment [9] and in experiment [13] was inactive. Moreover, the Potency is 9.35 µM (active) in experiment [17] and 11.8 µM (active) in experiment [8].

In the case of `O=C(O)CCCc1ccc(N(CCCl)CCCl)cc1`, the Potency entry in [1], in experiment [3], in experiment [6] and in experiment [19] was “inactive” each time. The Potency in experiment [2] is 18.7 µM (active); in experiment [12], 23.5 µM (active).

With `C[C@]12CC[C@H]3[C@@H](CC[C@@]45O[C@H]4C(O)=C(C#N)C[C@]35C)[C@H]1CC[C@H]2O`, the Potency result in experiment [14], in experiment [1], in [4], in experiment [17], in experiment [18] and in experiment [10] was “inactive” each time. The compound was called inactive in experiment [20] and in experiment [13]. The Potency was 18.7 µM (active) in experiment [16] and 1.48 µM (active) in experiment [11].

`CC(NC(C)(C)C)C(=O)c1cccc(Cl)c1` (stereo unspecified): the Potency result in experiment [1], in [2], in experiment [16], in [5], in experiment [6] and in experiment [7] was “inactive” throughout. Further, in experiment [10], the Potency result was “inactive”. Also, the Potency in experiment [4] was 3.72 µM (active).

As for `C[C@]12CC[C@@H]3c4ccc(OC(=O)N(CCCl)CCCl)cc4CC[C@H]3[C@@H]1CC[C@@H]2OP(=O)(O)O`, the Potency result in [1], in experiment [16], in experiment [3], in experiment [4], in experiment [5] and in experiment [17] was “inactive” in each case. The Potency result in experiment [19] and in [10] was “inactive” throughout. Besides, the compound was classed as inactive in experiment [20], in experiment [9] and in experiment [13].

With `CN1C(=O)CCS(=O)(=O)C1c1ccc(Cl)cc1` (stereo unspecified), the Potency entry in [1], in experiment [2], in experiment [16], in [5], in [17] and in [6] was “inactive” in each case. For the same compound, the Potency entry in [18], in [7] and in experiment [12] was “inactive” each time. Further, the call in experiment [20], in experiment [9] and in experiment [13] was inactive. In addition, the Potency in [3] was 16.6 µM (active); in [10], 20.9 µM (active); in [11], 18.7 µM (active).

On to `O=P1(N(CCCl)CCCl)NCCCO1` (stereo unspecified), for which the Potency result in [14], in experiment [15], in experiment [3] and in experiment [11] was “inactive” each time. In addition, the Potency was 20.9 µM (active) in [5]; 8.33 µM (active) in experiment [6]; 14.8 µM (active) in [19]; 2.35 µM (active) in experiment [8]; 8.33 µM (active) in experiment [10]. Moreover, in experiment [13], the result was inactive.

Consider `C[C@]12CCC(=O)C=C1CC[C@@H]1[C@H]3CC[C@](C)(O)[C@@]3(C)CC[C@@H]12`, for which the Potency entry in experiment [1], in [3] and in experiment [10] was “inactive” throughout. For the same compound, the result in [20] was inactive. Besides, the Potency in [17] was 34 µM (active); in experiment [6] it was 15.2 µM (active); in experiment [11], 38.2 µM (active).

As for `COc1cc(OC)c(OC)cc1C=O`, the Potency entry in experiment [1], in [2], in [3], in experiment [4], in experiment [6] and in [18] was “inactive” each time. The Potency result in experiment [19], in [7], in [10] and in [12] was “inactive” in each case. Also, the compound was called inactive in experiment [20] and in experiment [13]. Also, in experiment [5], the Potency is 0.0047 µM (active).

`CC(C)c1cccc(C(C)C)c1O`: the Potency entry in [1], in experiment [2], in [3], in [4], in experiment [18] and in experiment [10] was “inactive” throughout. Further, the Potency entry in [12] was “inactive”. The compound was classed as inactive in experiment [20], in [9] and in [13]. Moreover, the Potency in [11] was 8.33 µM (active).

In the case of `CN1C(=O)COc2c(C(=O)NC3CN4CCC3CC4)cc(Cl)cc21` (stereo unspecified), the Potency entry in experiment [15], in experiment [1], in experiment [3], in experiment [4], in experiment [17] and in experiment [6] was “inactive” throughout. Moreover, the Potency result in experiment [7], in experiment [10] and in experiment [12] was “inactive” in each case. In addition, the compound was called inactive in experiment [9] and in [13].

Values taken from PubChem BioAssay (NCATS).
